Results as given in PubChem BioAssay (Tox21).
Results filed as inconclusive are left out. A number with no mark means an inactive call. Activity calls are given as the source filed them. Calls follow the shape of the dose curve; as a rule, active = well fitted curve in the direction sought with a large enough effect in the repeat runs; inconclusive = weak or mixed curves; inactive = no such curve, though single readings can be large; an effect the other way counts as inactive or inconclusive.

Each compound was assayed against Cytochrome P450 2C19 (Homo sapiens) (UniProt P33261) (assay: Cytochrome P450 Family 2 Subfamily C Member 19 (CYP2C19) small molecule antagonists: luciferase reporter qHTS assay (AID 1671197; also: nearly all actives have a fitted effect of over 65% in size)). Details: P450-Glo CYP2C19 enzyme, luciferin luminescence, 1 h; series mostly up to 115 µM; activity change, negative = inhibition: at the top concentration.
Cytochrome P450 2C19 (Homo sapiens), sequence (P33261 whole entry, looked up): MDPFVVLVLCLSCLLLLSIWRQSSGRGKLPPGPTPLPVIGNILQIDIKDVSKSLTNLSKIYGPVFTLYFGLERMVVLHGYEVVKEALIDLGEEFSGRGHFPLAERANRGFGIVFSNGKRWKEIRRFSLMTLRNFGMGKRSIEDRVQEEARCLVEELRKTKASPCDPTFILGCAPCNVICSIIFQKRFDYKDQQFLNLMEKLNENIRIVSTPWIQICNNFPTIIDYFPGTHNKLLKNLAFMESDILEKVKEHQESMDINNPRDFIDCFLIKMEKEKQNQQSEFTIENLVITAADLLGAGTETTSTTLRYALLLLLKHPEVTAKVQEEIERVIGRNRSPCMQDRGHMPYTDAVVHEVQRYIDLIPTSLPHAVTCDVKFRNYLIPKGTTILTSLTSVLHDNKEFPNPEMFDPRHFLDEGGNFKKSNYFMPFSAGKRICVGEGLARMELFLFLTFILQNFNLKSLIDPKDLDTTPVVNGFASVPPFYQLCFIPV
How it was run: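 Quantitative high-throughput screen of the Tox21 library using CYP2C19 with proluciferin substrate. Reaction: NADPH regeneration, 37C, 1 h, after 10 min compound preincubation at room temperature. Readout: luminescence.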
% is scaled to controls: 0 for no effect and ±100 for the full control effect; potency is read from the fitted curve at half-maximal effect.

Compared with `C[N+](=O)[O-]`, `O=[N+]([O-])c1cccc(O)c1` is higher in “activity change, negative = inhibition” value: -2.22% for the first, 5.36% for the second.

Going from `CC1CCC(=O)O1` (stereo not drawn) to `Nc1cnn(-c2ccccc2)c(=O)c1Cl`, the “activity change, negative = inhibition” value rises from 3.03% to 10.8%.

Compared with `N#CCNCC#N`, `N#CCBr` is lower in “activity change, negative = inhibition” value: -13.2% for the first, -25.1% for the second.

Going from `Oc1c(Cl)cccc1Cl` to `N#Cc1c(Cl)cccc1Cl`, the “activity change, negative = inhibition” value falls from 13.5% to -18.9%.

Compared with `O=C(O)c1cccc(Cl)c1`, `Nc1ccccc1Cl` is higher in “activity change, negative = inhibition” value: -21% for the first, -1.89% for the second.

Compared with `Cc1cccc(C#N)c1`, `N#CC(O)c1ccccc1` (stereo not drawn) is lower in “activity change, negative = inhibition” value: 11.7% for the first, -7.23% for the second.

Compared with `[As]#[In]`, `COc1cc(C[C@@H](C)N)c(OC)cc1C` is higher in “activity change, negative = inhibition” value: 1.16% for the first, 26.4% for the second.

Compared with `ClC(Cl)C(Cl)Cl`, `CC(C)COP(=O)(OCC(C)C)OCC(C)C` is higher in “activity change, negative = inhibition” value: -17.7% for the first, 14.1% for the second.

Compared with `COC(C)(C)C`, `COc1cc(OC)nc(NC(=O)NS(=O)(=O)c2ncccc2C(=O)N(C)C)n1` is higher in “activity change, negative = inhibition” value: -15.2% for the first, -12% for the second.

Compared with `CCCCN(CCCCO)N=O`, `CCC1(c2ccccc2)C(=O)NC(=O)NC1=O` is higher in “activity change, negative = inhibition” value: -24.3% for the first, 7.09% for the second.

Going from `O=C1OC(c2ccc(O)c(S(=O)(=O)O)c2)(c2ccc(O)c(S(=O)(=O)O)c2)c2c(Br)c(Br)c(Br)c(Br)c21` to `O=C(CCCN1CCC(n2c(=O)[nH]c3ccccc32)CC1)c1ccc(F)cc1`, the “activity change, negative = inhibition” value rises from 18.5% [at 52.9 µM] to 25.8% [at 52.9 µM].

First: Clc1cccc(N2CCNCC2)c1
Second: c1ccc(N2CCNCC2)cc1
The “activity change, negative = inhibition” value of the first is lower: -16.6% [at 52.9 µM] for the first, 2.59% [at 52.9 µM] for the second.

In the case of `CCCCOC(=O)c1ccccc1N`, the Potency is reported as 28.4 µM (active).
In the case of `[Cl][Sn]([Cl])([Cl])[Cl]`, the Potency is reported as 81.5 µM (active).
For `ClCCCN1CCN(c2cccc(Cl)c2)CC1`, the Potency was 8.71 µM (active).
In the case of `C[C@]1(O)CC[C@H]2[C@@H]3CCC4=CC(=O)CC[C@]4(C)[C@@]3(F)[C@@H](O)C[C@@]21C`, the Potency is reported as 71.4 µM (active).
In the case of `CCC(C)n1c(=O)[nH]c(C)c(Br)c1=O` (stereo not drawn), the Potency is reported as 39.9 µM (active).
For `CCC(=O)C(CCN(C)C)(c1ccccc1)c1ccccc1`, the Potency was 11 µM (active).
With `O=NN1CCCCC1` the Potency was 35.4 µM (active).
`O=C1CN2CCOC2(c2ccccc2Cl)c2cc(Cl)ccc2N1` (stereo not drawn) was tested, and the Potency was 6.17 µM (active).
In the case of `CCN(CC)C(=O)[C@@H]1C=C2c3cccc4[nH]cc(c34)C[C@H]2N(C)C1`, the Potency is reported as 165 µM (active).
With `CCCCP(CCCC)CCCC` the Potency was 31.7 µM (active).
For `OC(c1ccccc1)(c1ccccc1)C1CCNCC1`, the Potency was 4.36 µM (active).
In the case of `CC1(C)CON(Cc2ccccc2Cl)C1=O`, the Potency is reported as 10 µM (active).
For `CSc1ccc(C(=O)C(C)(C)N2CCOCC2)cc1`, the Potency was 1.12 µM (active).

The compounds below were run against Cytochrome P450 2C9 (Homo sapiens) (UniProt P11712) (assay: Cytochrome P450 Family 2 Subfamily C Member 9 (CYP2C9) small molecule antagonists: luciferase reporter qHTS assay (AID 1671198; also: nearly all actives have a fitted effect of over 50% in size)). Details: P450-Glo CYP2C9 enzyme assay, luciferin luminescence; series mostly up to 115 µM; activity change, negative = inhibition: at the top concentration.
Cytochrome P450 2C9 (Homo sapiens), sequence (P11712 whole entry, looked up): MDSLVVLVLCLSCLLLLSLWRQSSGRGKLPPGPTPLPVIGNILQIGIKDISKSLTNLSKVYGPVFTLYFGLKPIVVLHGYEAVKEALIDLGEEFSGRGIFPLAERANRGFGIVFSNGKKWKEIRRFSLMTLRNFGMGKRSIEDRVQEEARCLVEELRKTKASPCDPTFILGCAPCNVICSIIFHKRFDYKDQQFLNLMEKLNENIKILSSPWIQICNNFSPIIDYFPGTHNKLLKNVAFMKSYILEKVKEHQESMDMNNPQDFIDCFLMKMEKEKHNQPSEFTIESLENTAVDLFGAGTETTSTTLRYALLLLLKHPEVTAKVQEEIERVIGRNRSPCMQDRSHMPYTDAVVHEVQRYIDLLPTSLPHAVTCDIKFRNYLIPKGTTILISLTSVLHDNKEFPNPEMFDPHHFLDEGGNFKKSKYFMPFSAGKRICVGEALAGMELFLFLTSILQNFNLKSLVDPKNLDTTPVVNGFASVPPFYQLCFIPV
How it was run: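 P450-Glo proluciferin substrate with CYP2C9 enzyme; 10 min RT preincubation, then NADPH regeneration 1 h at 37C; luciferin detection reagent 20 min RT, luminescence in relative luminescence units.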

First: C[N+](=O)[O-]
Second: O=[N+]([O-])c1cccc(O)c1
The “activity change, negative = inhibition” value of the first is lower: -11.3% for the first, 13.9% for the second.

Going from `CC1CCC(=O)O1` (stereo not drawn) to `CCC1(c2ccccc2)C(=O)NC(=O)NC1=O`, the “activity change, negative = inhibition” value rises from -9.06% to -7.83%.

Going from `N#CCNCC#N` to `COC(C)(C)C`, the “activity change, negative = inhibition” value rises from -14.7% to -1.48%.

Going from `Oc1c(Cl)cccc1Cl` to `N#Cc1c(Cl)cccc1Cl`, the “activity change, negative = inhibition” value falls from -17.5% to -20.7%.

First: Nc1ccccc1Cl
Second: N#CC(O)c1ccccc1 (stereo not drawn)
The “activity change, negative = inhibition” value of the first is lower: -5.9% for the first, -2.22% for the second.

First: Cc1cccc(C#N)c1
Second: COc1cc(C[C@@H](C)N)c(OC)cc1C
The “activity change, negative = inhibition” value of the first is lower: 0.497% for the first, 5.58% for the second.

Compared with `ClC(Cl)C(Cl)Cl`, `CC(C)COP(=O)(OCC(C)C)OCC(C)C` is lower in “activity change, negative = inhibition” value: 0.181% for the first, -15.3% for the second.

For `COc1cc(OC)nc(NC(=O)NS(=O)(=O)c2ncccc2C(=O)N(C)C)n1`, the “activity change, negative = inhibition” value was -16.3%.

Compared with `Clc1cccc(N2CCNCC2)c1`, `c1ccc(N2CCNCC2)cc1` is higher in “activity change, negative = inhibition” value: -5.67% [at 53 µM] for the first, -4.63% [at 53 µM] for the second.

`OC(c1ccccc1)(c1ccccc1)C1CCNCC1` was tested, and the “activity change, negative = inhibition” value was -6.8% [at 53 µM].

With `CSc1ccc(C(=O)C(C)(C)N2CCOCC2)cc1` the Potency was 20 µM (active).

The compounds below were run against Cytochrome P450 1A2 (Homo sapiens) (UniProt P05177) (assay: Cytochrome P450 Family 1 Subfamily A Member 2 (CYP1A2) small molecule antagonists: luciferase reporter qHTS assay (AID 1671199; also: nearly all actives have a fitted effect of over 50% in size)). Details: P450-Glo CYP1A2 enzyme, luciferin luminescence, 1 h; series mostly up to 115 µM; activity change, negative = inhibition: at the top concentration.
Cytochrome P450 1A2 (Homo sapiens), sequence (P05177 whole entry, looked up): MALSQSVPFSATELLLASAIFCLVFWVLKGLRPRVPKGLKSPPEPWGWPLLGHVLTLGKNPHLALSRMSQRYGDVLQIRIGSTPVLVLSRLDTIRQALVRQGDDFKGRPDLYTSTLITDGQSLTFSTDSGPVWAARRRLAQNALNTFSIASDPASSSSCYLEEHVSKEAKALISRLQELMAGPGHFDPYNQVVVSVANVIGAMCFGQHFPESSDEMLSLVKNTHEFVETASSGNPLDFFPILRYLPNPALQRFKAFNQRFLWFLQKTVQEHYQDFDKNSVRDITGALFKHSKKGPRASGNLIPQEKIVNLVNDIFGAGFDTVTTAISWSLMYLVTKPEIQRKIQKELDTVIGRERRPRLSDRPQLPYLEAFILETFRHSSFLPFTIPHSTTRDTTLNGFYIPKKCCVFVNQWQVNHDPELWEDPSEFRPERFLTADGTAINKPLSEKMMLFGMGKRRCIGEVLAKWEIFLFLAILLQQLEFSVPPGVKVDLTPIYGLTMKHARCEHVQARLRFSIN
How it was run: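 Read-out is luminescence from luciferin detection reagent (20 min) proportional to CYP1A2 activity; compounds in DMSO preincubated 10 min with enzyme and proluciferin substrate, then NADPH regeneration solution, 1 h, room temperature.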

Going from `O=C1OC(c2ccc(O)c(S(=O)(=O)O)c2)(c2ccc(O)c(S(=O)(=O)O)c2)c2c(Br)c(Br)c(Br)c(Br)c21` to `O=C1CN2CCOC2(c2ccccc2Cl)c2cc(Cl)ccc2N1` (stereo not drawn), the “activity change, negative = inhibition” value rises from -10.6% [at 53 µM] to -0.244% [at 53 µM].

First: O=C(CCCN1CCC(n2c(=O)[nH]c3ccccc32)CC1)c1ccc(F)cc1
Second: CCC(=O)C(CCN(C)C)(c1ccccc1)c1ccccc1
The “activity change, negative = inhibition” value of the first is higher: -0.585% [at 53 µM] for the first, -23.1% [at 53 µM] for the second.

With `CCCCOC(=O)c1ccccc1N` the Potency was 8.99 µM (active).
For `[Cl][Sn]([Cl])([Cl])[Cl]`, the Potency was 32.4 µM (active).
With `ClCCCN1CCN(c2cccc(Cl)c2)CC1` the Potency was 15.5 µM (active).
With `O=C(O)c1cccc(Cl)c1` the Potency was 40 µM (active).
With `CC1(C)CON(Cc2ccccc2Cl)C1=O` the Potency was 31.7 µM (active).

Compared with `Nc1cnn(-c2ccccc2)c(=O)c1Cl`, `O=NN1CCCCC1` is higher in “activity change, negative = inhibition” value: -25% for the first, -4.39% for the second.

Compared with `N#CCBr`, `CCCCN(CCCCO)N=O` is higher in “activity change, negative = inhibition” value: -15.8% for the first, -12.5% for the second.

With `[As]#[In]` the “activity change, negative = inhibition” value was -12%.

Each compound was assayed against Voltage-gated inwardly rectifying potassium channel KCNH2 (Homo sapiens) (UniProt Q12809) (assay: Human Ether-a-go-go-Related Gene (hERG) channel small molecule antagonists: fluorescence cell-based qHTS assay (AID 1671200; also: nearly all actives have a fitted effect of over 50% in size;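 as to activity change, negative = inhibition: hERG-expressing U2OS cells given a thallium stimulus after FluxOR II dye loading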)). Details: hERG-U2OS cells, FluxOR thallium flux fluorescence; series mostly up to 76.8 µM; activity change, negative = inhibition: at the top concentration.
Voltage-gated inwardly rectifying potassium channel KCNH2 (Homo sapiens), sequence (Q12809 whole entry, looked up): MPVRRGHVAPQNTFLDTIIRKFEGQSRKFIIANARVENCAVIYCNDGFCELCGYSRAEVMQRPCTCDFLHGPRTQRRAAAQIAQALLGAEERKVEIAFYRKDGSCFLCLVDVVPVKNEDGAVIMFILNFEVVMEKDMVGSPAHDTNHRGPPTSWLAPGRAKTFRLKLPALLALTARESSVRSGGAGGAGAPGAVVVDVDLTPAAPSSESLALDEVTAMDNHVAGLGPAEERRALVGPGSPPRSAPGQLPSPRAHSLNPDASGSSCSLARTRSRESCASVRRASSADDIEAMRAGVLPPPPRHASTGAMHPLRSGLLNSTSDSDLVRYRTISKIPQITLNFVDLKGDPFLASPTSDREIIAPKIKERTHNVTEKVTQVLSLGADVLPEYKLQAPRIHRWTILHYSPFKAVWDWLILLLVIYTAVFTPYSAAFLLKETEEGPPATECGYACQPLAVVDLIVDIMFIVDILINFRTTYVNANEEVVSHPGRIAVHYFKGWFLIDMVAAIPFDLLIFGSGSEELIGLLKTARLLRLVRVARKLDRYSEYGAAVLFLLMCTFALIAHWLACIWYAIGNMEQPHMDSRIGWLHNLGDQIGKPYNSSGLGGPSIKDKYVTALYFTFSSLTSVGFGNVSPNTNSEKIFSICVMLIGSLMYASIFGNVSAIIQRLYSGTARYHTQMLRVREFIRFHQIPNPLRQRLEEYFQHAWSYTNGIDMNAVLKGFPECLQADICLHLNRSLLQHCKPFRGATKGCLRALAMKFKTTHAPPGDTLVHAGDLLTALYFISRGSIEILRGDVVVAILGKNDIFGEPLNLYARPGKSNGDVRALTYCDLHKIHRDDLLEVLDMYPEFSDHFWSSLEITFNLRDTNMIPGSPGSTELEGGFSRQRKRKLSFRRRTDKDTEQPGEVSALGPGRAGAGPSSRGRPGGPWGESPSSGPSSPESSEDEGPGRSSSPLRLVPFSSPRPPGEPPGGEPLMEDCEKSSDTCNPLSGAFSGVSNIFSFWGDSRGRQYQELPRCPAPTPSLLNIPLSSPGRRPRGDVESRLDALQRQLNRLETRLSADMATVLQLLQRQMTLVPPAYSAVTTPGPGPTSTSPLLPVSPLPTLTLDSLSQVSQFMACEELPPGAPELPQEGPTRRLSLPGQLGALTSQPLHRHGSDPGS
How it was run: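 hERG-U2OS cells plated overnight at 37 C, loaded with FluxOR II dye 1 h at RT in dark; after 10 min, thallium stimulus added. Fluorescence (480/540 nm) read kinetically for 2 min at 1 s intervals.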

Going from `C[N+](=O)[O-]` to `O=[N+]([O-])c1cccc(O)c1`, the “activity change, negative = inhibition” value falls from 2.07% to 1.19%.

First: CC1CCC(=O)O1 (stereo not drawn)
Second: C[C@]1(O)CC[C@H]2[C@@H]3CCC4=CC(=O)CC[C@]4(C)[C@@]3(F)[C@@H](O)C[C@@]21C
The “activity change, negative = inhibition” value of the first is lower: -0.541% for the first, 3.42% for the second.

Going from `CCCCOC(=O)c1ccccc1N` to `Nc1ccccc1Cl`, the “activity change, negative = inhibition” value rises from -12.2% to -0.405%.

Compared with `N#CCNCC#N`, `N#CCBr` is higher in “activity change, negative = inhibition” value: 0.0221% for the first, 3.41% for the second.

Compared with `Nc1cnn(-c2ccccc2)c(=O)c1Cl`, `CCC1(c2ccccc2)C(=O)NC(=O)NC1=O` is lower in “activity change, negative = inhibition” value: 2.2% for the first, 1.27% for the second.

First: Oc1c(Cl)cccc1Cl
Second: N#Cc1c(Cl)cccc1Cl
The “activity change, negative = inhibition” value of the first is higher: 9.36% for the first, 3.67% for the second.

Going from `[Cl][Sn]([Cl])([Cl])[Cl]` to `ClC(Cl)C(Cl)Cl`, the “activity change, negative = inhibition” value falls from 1.58% to 1.45%.

Going from `O=C(O)c1cccc(Cl)c1` to `Cc1cccc(C#N)c1`, the “activity change, negative = inhibition” value rises from -0.581% to 0.259%.

Going from `CCC(C)n1c(=O)[nH]c(C)c(Br)c1=O` (stereo not drawn) to `COc1cc(C[C@@H](C)N)c(OC)cc1C`, the “activity change, negative = inhibition” value falls from -1.07% to -1.42%.

First: [As]#[In]
Second: O=NN1CCCCC1
The “activity change, negative = inhibition” value of the first is higher: -1.78% for the first, -4.83% for the second.

Going from `N#CC(O)c1ccccc1` (stereo not drawn) to `CC1(C)CON(Cc2ccccc2Cl)C1=O`, the “activity change, negative = inhibition” value rises from 1.64% to 2.63%.

Going from `COC(C)(C)C` to `CC(C)COP(=O)(OCC(C)C)OCC(C)C`, the “activity change, negative = inhibition” value falls from -0.902% to -3.8%.

First: CCCCP(CCCC)CCCC
Second: COc1cc(OC)nc(NC(=O)NS(=O)(=O)c2ncccc2C(=O)N(C)C)n1
The “activity change, negative = inhibition” value of the first is higher: -0.508% for the first, -4.91% for the second.

Going from `O=C1OC(c2ccc(O)c(S(=O)(=O)O)c2)(c2ccc(O)c(S(=O)(=O)O)c2)c2c(Br)c(Br)c(Br)c(Br)c21` to `O=C1CN2CCOC2(c2ccccc2Cl)c2cc(Cl)ccc2N1` (stereo not drawn), the “activity change, negative = inhibition” value falls from -3.19% [at 35.3 µM] to -20.8% [at 35.3 µM].

Going from `Clc1cccc(N2CCNCC2)c1` to `c1ccc(N2CCNCC2)cc1`, the “activity change, negative = inhibition” value rises from -2.34% [at 35.3 µM] to -0.281% [at 35.3 µM].

With `ClCCCN1CCN(c2cccc(Cl)c2)CC1` the Potency was 10.7 µM (active).
In the case of `O=C(CCCN1CCC(n2c(=O)[nH]c3ccccc32)CC1)c1ccc(F)cc1`, the Potency is reported as 1.51 µM (active).

In the case of `CCN(CC)C(=O)[C@@H]1C=C2c3cccc4[nH]cc(c34)C[C@H]2N(C)C1`, the “activity change, negative = inhibition” value is reported as 0.453% [at 200 µM].
